High-throughput results deposited in PubChem BioAssay by Sanford-Burnham Center for Chemical Genomics.
This is a sample that favours compounds with a hit; in the whole collection about 31% have one here.
CYP2C9 inhib: blocks human cytochrome P450 2C9; inhibition, % at 5 µM; AID 777; hit rate 20% among 96,000; CYP2C9 Supersomes, luciferin-H conversion, luminescence; P11712;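 active = blocking of liver enzyme CYP2C9 beyond about 50% at 5 µM, limit read from the data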
Target sequence (P11712 whole entry, looked up): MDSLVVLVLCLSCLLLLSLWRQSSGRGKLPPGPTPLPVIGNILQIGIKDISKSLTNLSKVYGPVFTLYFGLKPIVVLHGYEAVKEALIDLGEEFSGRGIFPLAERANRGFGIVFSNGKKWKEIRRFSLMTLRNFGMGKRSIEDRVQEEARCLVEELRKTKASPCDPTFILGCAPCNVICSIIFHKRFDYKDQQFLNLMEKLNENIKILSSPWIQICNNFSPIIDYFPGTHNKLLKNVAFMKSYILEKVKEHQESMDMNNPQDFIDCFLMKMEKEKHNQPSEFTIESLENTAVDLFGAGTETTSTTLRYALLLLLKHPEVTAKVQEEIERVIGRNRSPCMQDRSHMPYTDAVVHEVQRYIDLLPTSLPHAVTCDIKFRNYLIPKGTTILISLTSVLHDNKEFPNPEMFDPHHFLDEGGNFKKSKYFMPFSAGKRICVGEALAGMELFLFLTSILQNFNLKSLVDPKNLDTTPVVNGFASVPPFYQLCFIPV
CYP2C9 activ: CYP2C9 (human) activation. P11712. recombinant CYP2C9, luciferin-H conversion, luminescence; hits give high values; factor 1 = untreated enzyme, 0 = blocked. activation factor at 5 µM. hit rate 1.4% among 96,000;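 active = activation factor of 2 or more for CYP2C9 at a 5 µM dose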;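 also: 0 = sulfaphenazole-blocked wells and 1 = vehicle-only wells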
CYP2C19 inh: inhibitors of human CYP2C19; P33261; CYP2C19 Supersomes, luciferin-H EGE luminescence, 30 min; inhibition, % at 5 µM; hit rate 21% among 96,000; AID 778;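 active = CYP2C19 inhibition above a set limit at 5 µM in the primary screen, cut at about 50% in these data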;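 also: plate controls were negative control wells for no effect and 2.5 mM tranylcypromine positive control for full effect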
CYP2C19 act: increases human CYP2C19 enzyme activity. P33261. recombinant CYP2C19, luciferin-H EGE luminescence; hits give high values; 0 = fully inhibited enzyme, 1 = untreated enzyme. activation factor at 5 µM. 96,000 tested, under 10 active. AID 1025;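 active = activation factor of at least 2 at 5 µM in the primary screen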;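 also: 0 = wells with 2.5 mM tranylcypromine and 1 = vehicle-only wells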
* marks the source's active call; other numbers are inactive results.

SMILES | CYP2C9 inhib | CYP2C9 activ | CYP2C19 inh | CYP2C19 act
Cc1nc(N2C(=O)C(=O)/C(=C(/O)c3ccccc3)C2c2ccco2)sc1C (configuration not stated) | 61* | 0.4 | 53* | 0.5
C=CCOC(=O)/C(=C\c1cccc2ccccc12)NC(=O)c1ccccc1 | 78* | 0.2 | 82* | 0.2
COc1ccc(C2(C(=O)N3CCCC3)CCOCC2)cc1OC | 6 | 0.9 | 2 | 1
COc1cc(/C=N/NC(=O)CCc2ccccc2)ccc1O | 2 | 1 | 25 | 0.7
Cc1ccc(NC(=O)N2CCC(O)(c3ccc(Cl)cc3)CC2)cc1 | 71* | 0.3 | 96* | 0
O=C(NCCCn1ccnc1)c1ccc(Br)c(S(=O)(=O)N2CCOCC2)c1 | 95* | 0.1 | 53* | 0.5
O=C(CSc1nnnn1-c1cccnc1)NCc1cccs1 | 13 | 0.9 | 17 | 0.8
COc1cc(/C=N/NC(N)=O)cc(Br)c1OCc1ccccc1C | -4 | 1 | -16 | 1.2
Cc1cccc(C2NS(=O)(=O)N=C2N)c1 (configuration not stated) | -19 | 1.2 | -6 | 1.1
O=C(NC(=O)c1ccccc1)NC1(C(F)(F)F)OCCO1 | 42 | 0.6 | 76* | 0.2
CCOC(=O)c1c(C)oc2cc(Br)c(OC(=O)N3CCOCC3)cc12 | 51* | 0.5 | 76* | 0.2
Cc1cc(C(F)F)n2nc(C(=O)Nc3ccccc3Br)nc2n1 | -21 | 1.2 | -16 | 1.2
Cc1ccc(/C(C#N)=C\c2cn(C)c3ccccc23)cc1 | 92* | 0.1 | 80* | 0.2
COc1ccc(N2C(=O)[C@@H]3Cc4ccccc4CN3C2=O)cc1 | -3 | 1 | -5 | 1.1
COc1cccc(OC)c1/C(O)=C(\C#N)c1nc2ccccc2[nH]1 | 24 | 0.8 | 58* | 0.4
C=C(C)CSc1nc2c(cc1C#N)CCC2 | 45 | 0.6 | 80* | 0.2
C/C(=N/NC(=O)c1cccs1)c1ccc(NC(=O)COc2ccc(Cl)cc2)cc1 | -2 | 1 | -7 | 1.1
CCOc1ccc(CCNC(=O)c2oc3c(c2C)-c2[nH]ncc2CC3)cc1OCC | 21 | 0.8 | 3 | 1
COc1cccc(NS(=O)(=O)c2ccc(OC)c(OC)c2)c1 | -88 | 1.9 | 100* | 0
CCOC(=O)c1ccc(NS(=O)(=O)c2cccc3nsnc23)cc1 | 78* | 0.2 | 37 | 0.6
CCOc1ccc(-c2nnc3sc(COc4ccc(C)cc4)nn23)cc1 | 18 | 0.8 | 45 | 0.6
CCCCNS(=O)(=O)c1ccc2nc(SCC(=O)c3ccc(C#N)cc3)[nH]c2c1 | 88* | 0.1 | 74* | 0.3
O=C(N/C=N/OCc1cccc(C(F)(F)F)c1)N1OC[C@@H]2COc3ccc4ccccc4c3[C@@H]21 | -12 | 1.1 | 5 | 1
CCOc1cccc(-c2cc(-c3n[nH]c(=S)n3CC)c3ccccc3n2)c1 | 32 | 0.7 | 24 | 0.8
CC(=O)Nc1cc(-c2ccccc2)ccc1O | 4 | 1 | 33 | 0.7
SMILES | CYP2C9 inhib | CYP2C9 activ | CYP2C19 inh | CYP2C19 act
CCOC(=O)C1=C(C)OC(N)=C(C#N)C1c1cc(OC)c2c(c1)OCO2 (configuration not stated) | 66* | 0.3 | 84* | 0.2
CCC(=O)OC1(C#CCOc2ccc(OC)cc2)CCN(C)CC1 | -9 | 1.1 | 66* | 0.3
CCOC(=O)Cc1nnc(NC(=O)CSc2nnc3c4ccccc4n(C)c3n2)s1 | 92* | 0.1 | 96* | 0
O=C(Nc1ccccc1)C1=C(N2CCOCC2)/C(=C/c2cccnc2)CC1 | 67* | 0.3 | 87* | 0.1
OCCNc1nc(N2CCN(Cc3ccccc3)CC2)nc2ccccc12 | 54* | 0.5 | 25 | 0.8
O=C(CSc1nnc(-c2cc3ccccc3cc2O)n1Cc1ccco1)c1ccc(F)cc1 | 100* | 0 | 94* | 0.1
COc1ccc(S(=O)(=O)N2CCN(C(=O)NC3CCCCC3)CC2)cc1OC | -55 | 1.5 | 5 | 0.9
COc1ccc(-c2ccc(-c3noc(-c4ccccc4C)n3)c(OC)n2)cc1 | -2 | 1 | 4 | 1
Cc1ccc(-c2noc(CCC(=O)NCCCN3CCN(c4ccc(F)cc4)CC3)n2)cc1 | 70* | 0.3 | 57* | 0.4
Cc1ccc2cc(CN(CCN3CCOCC3)Cc3nnnn3Cc3ccco3)c(=O)[nH]c2c1C | 69* | 0.3 | 38 | 0.6
Cc1ccc(C)n1-c1ccc(-n2cnnn2)cc1 | 20 | 0.8 | 74* | 0.3
CCc1c(C(=O)NCCc2ccc(OC)c(OC)c2)[nH]c(C)c1C(C)=O | 37 | 0.6 | 19 | 0.8
O=C(NS(=O)(=O)c1ccccc1)c1ccccc1O | 89* | 0.1 | 4 | 1
CCOC(=O)CC(=O)Nc1ccc(C)cc1 | 13 | 0.9 | 11 | 0.9
N#Cc1c(Nc2ccccc2)sc(C(=O)c2ccccc2)c1N | -2 | 1 | 14 | 0.9
CCCCNC(=O)n1c(=O)oc2ccc(Cl)cc21 | 19 | 0.8 | 17 | 0.8
CCOC(=O)c1[nH]c2ccccc2c1NC(=O)Nc1ccc(OC)cc1 | 27 | 0.7 | 48 | 0.5
CCOc1cc(/C=C(/C#N)c2nc3ccccc3[nH]2)ccc1Oc1ccc([N+](=O)[O-])cn1 | 13 | 0.9 | 4 | 1
CCCCC(CCC(=O)Nc1ccccc1C(=O)OCC)C(=O)O (configuration not stated) | 59* | 0.4 | -11 | 1.1
O=C(COC(=O)c1cc(-c2ccco2)nc2ccccc12)NCc1ccccc1 | 61* | 0.4 | 33 | 0.7
COCCSc1ccccc1C(=O)Nc1cc(C)on1 | 5 | 1 | 5 | 0.9
CCOC(=O)N1CCC(N(C(=O)Nc2ccc(Cl)c(Cl)c2)C(C)CC)CC1 (configuration not stated) | 84* | 0.2 | 89* | 0.1
N#CC1=C(N)S[C@H](C(=O)C23CC4CC(CC(C4)C2)C3)[C@H]1c1ccncc1 | 41 | 0.6 | 66* | 0.3
CCOC(=O)C1=C(C)NC(C)=C(C(=O)OCC)C1C(=O)OCC(=O)N1CCc2ccccc2C1 | 79* | 0.2 | 56* | 0.4
CCOC(=O)c1sc2nc(CC(=O)OC)nc(NCC(=O)OC)c2c1C | -4 | 1 | -2 | 1
SMILES | CYP2C9 inhib | CYP2C9 activ | CYP2C19 inh | CYP2C19 act
CCOC(=O)c1cnc(SCc2nc(N)nc(Nc3ccccc3OC)n2)nc1N | 60* | 0.4 | 21 | 0.8
O=S(=O)(Nc1ncnc2sc3c(c12)CCC3)c1ccc(Cl)s1 | 81* | 0.2 | 6 | 0.9
COc1ccc(C2CC(=O)c3c(C)nc(N4CCN(Cc5ccccc5)CC4)nc3C2)cc1OC (configuration not stated) | 100* | 0 | 91* | 0.1
COc1ccc(C(=O)NCC(=O)OCC(=O)Nc2cc(OC)ccc2OC)cc1 | 49 | 0.5 | 71* | 0.3
CCc1cccc2c(C#N)cn(CC(=O)NCc3ccco3)c12 | 14 | 0.9 | 51* | 0.5
Cn1c2c(c(=O)n(C)c1=O)CN(Cc1ccc3c(c1)OCO3)CN2 | -9 | 1.1 | 2 | 1
CCSc1cnc(-c2ccccc2)n1CC | 12 | 0.9 | 39 | 0.6
Cc1ccc(C(=O)C2CCN(CC(=O)Nc3ccc(N(C)C)cc3)CC2)cc1 | 39 | 0.6 | 15 | 0.8
